# Measurements reported in the supplement of paper PMC10849652.
# Targets with a hit are over-represented here; the source holds about 8,800 in all. About 0.5% of all pairs of compound and target were hits. A number with no mark means an inactive call.
# Tests used:
# Test in all cases: log2 fold change, soluble protein after heating vs DMSO (PISA); higher = thermal stabilisation; K562 lysate, 10 uM; active = over 0.2 and 3.5 SD of the protein, either way, in both replicates (recomputed)
# [1] = compound: C1=CC=C(C=C1)[C@H](COC2=CC3=C(C=C2)NC(=O)N3)NC(=O)C4=CC=CN(C4=O)CC5=CC(=C(C=C5)F)F
# How it was run: (§1)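 Dounce homogenisation of K562 pellets in PBS pH 7.4 with 1 mM MgCl2 produced a crude extract, used at 1 mg/mL protein. Exposure to 10 μM compound lasted 30 min, and aliquots were then heated for 3 min across 48°C-58°C, pooled and brought to 0.5% NP-40 at 4°C. The supernatant after 21,000xg for 90 min was quantified by TMTpro 16plex LC-MS/MS with channel sums equalised. Duplicate values are given as log-two fold change in thermal stability relative to solvent controls.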
# [2] = compound: CC1=C(SC2=C1C(=N[C@H](C3=NN=C(N32)C)CC(=O)N)C4=CC=C(C=C4)Cl)C
# How it was run: as §1
# [3] = compound: CC1=C2C(=CC=C1)N=C(N(C2=O)C3=CC=CC=C3C)CN4C=NC5=C(N=CN=C54)N
# How it was run: as §1
# [4] = compound: Cc1sc2c(c1C)C(c1ccc(Cl)cc1)=N[C@@H](CC(=O)OC(C)(C)C)c1nnc(C)n1-2
# How it was run: as §1
# [5] = compound: c1ccc([C@@H]2C[C@H]2NC2CCNCC2)cc1
# How it was run: as §1
# Chain of UniProt Q7L211 (Q7L211 whole entry, looked up): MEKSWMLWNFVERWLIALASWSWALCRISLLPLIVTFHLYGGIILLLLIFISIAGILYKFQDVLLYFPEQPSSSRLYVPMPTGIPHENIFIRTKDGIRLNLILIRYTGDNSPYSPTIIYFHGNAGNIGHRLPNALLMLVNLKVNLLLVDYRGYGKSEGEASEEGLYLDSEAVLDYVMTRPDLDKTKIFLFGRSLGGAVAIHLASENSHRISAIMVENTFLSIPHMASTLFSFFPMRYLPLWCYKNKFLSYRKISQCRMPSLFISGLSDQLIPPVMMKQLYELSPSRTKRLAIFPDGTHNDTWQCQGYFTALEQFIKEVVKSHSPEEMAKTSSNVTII
# Chain of UniProt P42331 (P42331 whole entry, looked up): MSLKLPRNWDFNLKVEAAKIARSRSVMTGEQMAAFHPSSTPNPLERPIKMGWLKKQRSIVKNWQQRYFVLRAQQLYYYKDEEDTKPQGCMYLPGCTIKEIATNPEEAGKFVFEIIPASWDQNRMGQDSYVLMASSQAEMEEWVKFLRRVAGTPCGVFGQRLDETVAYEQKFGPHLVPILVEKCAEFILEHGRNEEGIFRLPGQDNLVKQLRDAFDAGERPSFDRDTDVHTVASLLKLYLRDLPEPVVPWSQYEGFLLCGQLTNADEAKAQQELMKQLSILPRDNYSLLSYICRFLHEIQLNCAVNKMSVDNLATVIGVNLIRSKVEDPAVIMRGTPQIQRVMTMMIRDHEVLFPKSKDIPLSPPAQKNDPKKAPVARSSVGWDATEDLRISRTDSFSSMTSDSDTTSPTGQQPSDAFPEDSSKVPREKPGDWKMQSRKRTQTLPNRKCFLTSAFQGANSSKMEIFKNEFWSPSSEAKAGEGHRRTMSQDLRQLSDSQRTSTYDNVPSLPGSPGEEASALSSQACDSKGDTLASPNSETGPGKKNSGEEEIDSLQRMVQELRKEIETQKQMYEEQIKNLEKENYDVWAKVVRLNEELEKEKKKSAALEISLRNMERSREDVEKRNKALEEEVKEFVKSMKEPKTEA
# Chain of UniProt Q13155 (Q13155 whole entry, looked up): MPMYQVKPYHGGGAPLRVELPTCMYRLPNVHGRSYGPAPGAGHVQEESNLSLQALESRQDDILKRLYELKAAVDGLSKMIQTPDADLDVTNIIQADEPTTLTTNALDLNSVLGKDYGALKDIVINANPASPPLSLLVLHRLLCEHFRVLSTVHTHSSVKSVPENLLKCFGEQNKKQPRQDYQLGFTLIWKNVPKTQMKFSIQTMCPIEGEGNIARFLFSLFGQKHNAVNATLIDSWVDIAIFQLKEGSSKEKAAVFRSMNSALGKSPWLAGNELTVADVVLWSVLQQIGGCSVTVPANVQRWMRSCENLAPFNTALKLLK
# Chain of UniProt Q6NXT1 (Q6NXT1 whole entry, looked up): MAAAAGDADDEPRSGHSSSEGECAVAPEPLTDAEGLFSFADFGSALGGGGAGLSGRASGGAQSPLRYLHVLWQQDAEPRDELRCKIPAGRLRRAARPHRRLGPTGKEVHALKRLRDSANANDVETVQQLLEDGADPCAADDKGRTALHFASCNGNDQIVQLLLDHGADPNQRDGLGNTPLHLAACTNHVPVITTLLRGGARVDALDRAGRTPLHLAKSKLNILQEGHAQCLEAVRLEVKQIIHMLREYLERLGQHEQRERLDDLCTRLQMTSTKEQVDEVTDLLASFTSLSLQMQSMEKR
# Chain of UniProt Q3SY69 (Q3SY69 whole entry, looked up): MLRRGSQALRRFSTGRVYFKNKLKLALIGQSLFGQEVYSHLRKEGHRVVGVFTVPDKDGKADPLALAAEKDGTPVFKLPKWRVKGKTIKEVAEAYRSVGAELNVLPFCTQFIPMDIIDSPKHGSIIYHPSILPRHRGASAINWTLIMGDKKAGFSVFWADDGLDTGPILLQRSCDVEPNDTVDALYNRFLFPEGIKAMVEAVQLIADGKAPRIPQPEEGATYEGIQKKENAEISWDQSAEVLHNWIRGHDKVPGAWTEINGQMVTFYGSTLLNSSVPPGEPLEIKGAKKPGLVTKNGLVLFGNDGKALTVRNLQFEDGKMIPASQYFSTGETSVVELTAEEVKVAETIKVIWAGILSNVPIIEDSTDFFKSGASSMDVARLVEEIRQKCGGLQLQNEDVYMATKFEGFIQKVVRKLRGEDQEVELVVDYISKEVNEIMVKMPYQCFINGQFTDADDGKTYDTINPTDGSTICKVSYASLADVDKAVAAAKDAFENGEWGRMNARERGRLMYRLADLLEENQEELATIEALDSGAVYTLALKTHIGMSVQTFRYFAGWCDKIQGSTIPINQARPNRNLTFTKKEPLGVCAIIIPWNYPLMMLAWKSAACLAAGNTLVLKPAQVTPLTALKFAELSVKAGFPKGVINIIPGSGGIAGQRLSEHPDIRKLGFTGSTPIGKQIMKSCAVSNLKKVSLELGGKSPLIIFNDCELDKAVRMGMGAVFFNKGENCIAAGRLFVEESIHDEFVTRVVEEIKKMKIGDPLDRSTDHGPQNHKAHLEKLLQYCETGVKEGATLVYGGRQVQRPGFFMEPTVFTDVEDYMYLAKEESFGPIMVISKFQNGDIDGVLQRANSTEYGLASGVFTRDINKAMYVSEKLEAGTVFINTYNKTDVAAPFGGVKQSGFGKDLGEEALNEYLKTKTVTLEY
# Chain of UniProt Q8NFV4 (Q8NFV4 whole entry, looked up): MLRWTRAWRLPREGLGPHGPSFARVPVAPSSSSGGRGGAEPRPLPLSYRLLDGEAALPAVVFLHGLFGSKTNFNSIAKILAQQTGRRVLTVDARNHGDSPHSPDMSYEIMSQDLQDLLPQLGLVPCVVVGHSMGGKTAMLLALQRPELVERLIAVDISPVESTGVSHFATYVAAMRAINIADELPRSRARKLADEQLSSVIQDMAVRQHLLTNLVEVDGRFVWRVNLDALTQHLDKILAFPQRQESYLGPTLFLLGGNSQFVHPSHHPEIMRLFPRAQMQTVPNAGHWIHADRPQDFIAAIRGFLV
# Chain of UniProt P35573 (P35573 whole entry, looked up): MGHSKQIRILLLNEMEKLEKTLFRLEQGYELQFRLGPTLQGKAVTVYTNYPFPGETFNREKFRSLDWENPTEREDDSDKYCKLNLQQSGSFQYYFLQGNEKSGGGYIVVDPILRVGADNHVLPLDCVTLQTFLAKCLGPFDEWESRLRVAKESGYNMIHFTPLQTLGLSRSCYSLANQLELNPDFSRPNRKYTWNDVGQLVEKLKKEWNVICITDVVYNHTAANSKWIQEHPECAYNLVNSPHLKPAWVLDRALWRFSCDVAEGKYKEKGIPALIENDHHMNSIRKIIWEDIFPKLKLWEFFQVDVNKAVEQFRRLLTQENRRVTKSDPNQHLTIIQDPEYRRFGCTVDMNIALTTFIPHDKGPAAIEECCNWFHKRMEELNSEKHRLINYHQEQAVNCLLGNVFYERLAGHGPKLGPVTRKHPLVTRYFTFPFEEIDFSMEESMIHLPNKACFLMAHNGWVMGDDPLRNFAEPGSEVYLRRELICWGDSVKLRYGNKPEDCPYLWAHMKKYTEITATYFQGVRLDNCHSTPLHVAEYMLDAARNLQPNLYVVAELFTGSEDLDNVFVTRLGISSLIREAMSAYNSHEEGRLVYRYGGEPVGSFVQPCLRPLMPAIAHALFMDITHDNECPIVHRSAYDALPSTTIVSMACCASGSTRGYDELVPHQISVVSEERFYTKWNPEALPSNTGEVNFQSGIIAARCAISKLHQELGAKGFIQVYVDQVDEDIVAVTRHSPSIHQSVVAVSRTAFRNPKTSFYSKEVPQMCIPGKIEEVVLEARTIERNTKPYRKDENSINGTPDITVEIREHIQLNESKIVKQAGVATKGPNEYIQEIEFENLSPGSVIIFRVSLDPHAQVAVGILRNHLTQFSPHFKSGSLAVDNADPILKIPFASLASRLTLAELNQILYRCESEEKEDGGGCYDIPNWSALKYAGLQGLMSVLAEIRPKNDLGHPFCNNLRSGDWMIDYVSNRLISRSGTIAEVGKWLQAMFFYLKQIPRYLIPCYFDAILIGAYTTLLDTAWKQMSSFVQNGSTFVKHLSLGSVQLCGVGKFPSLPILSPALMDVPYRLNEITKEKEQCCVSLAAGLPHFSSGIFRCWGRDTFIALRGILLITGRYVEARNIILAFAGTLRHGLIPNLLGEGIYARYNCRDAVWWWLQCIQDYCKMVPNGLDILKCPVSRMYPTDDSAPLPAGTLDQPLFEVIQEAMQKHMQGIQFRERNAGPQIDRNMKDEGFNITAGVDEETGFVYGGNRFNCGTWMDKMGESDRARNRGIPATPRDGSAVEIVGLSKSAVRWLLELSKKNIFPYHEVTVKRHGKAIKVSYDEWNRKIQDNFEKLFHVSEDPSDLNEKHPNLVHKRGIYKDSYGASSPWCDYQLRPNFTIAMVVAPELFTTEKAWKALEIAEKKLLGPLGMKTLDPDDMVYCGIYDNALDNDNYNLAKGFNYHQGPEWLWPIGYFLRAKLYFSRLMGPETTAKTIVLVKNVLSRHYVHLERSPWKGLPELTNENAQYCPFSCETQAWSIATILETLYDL
# Chain of UniProt P50995 (P50995 whole entry, looked up): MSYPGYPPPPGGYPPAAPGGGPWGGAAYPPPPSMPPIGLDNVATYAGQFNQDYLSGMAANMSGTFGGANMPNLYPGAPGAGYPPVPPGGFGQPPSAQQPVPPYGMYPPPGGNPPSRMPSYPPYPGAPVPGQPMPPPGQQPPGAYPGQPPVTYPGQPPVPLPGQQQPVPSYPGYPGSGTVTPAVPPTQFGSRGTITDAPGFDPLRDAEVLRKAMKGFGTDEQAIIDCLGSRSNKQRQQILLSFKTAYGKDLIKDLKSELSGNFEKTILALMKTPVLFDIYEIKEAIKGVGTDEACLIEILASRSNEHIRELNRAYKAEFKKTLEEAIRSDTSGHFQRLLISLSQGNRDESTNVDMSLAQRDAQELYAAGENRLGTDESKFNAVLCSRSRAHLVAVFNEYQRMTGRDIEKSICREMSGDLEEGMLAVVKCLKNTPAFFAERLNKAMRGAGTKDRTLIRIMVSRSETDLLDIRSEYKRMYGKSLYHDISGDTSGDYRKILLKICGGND
# Chain of UniProt P07311 (P07311 whole entry, looked up): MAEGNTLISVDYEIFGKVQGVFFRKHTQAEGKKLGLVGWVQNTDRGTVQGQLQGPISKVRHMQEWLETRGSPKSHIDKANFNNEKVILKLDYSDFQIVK
Target,log2 fold change [1],log2 fold change [2],log2 fold change [3],log2 fold change [4],log2 fold change [5]
ACYP1 (UniProt P07311),0.019,-0.026,-0.036,0.022,0.052
ARMCX5 (UniProt Q6P1M9),0.021,-0.07,0.057,0.036,-0.03
ANKRD30B (UniProt Q9BXX2),-0.098,0.112,0.042,-0.125,-0.407
ADD1 isoform 4 (UniProt P35611),0.22,0.088,0.12,-0.099,-0.571
ANXA11 (UniProt P50995),0.23 (active),0.028,0.015,0.015,0.002
ASB6 (UniProt Q9NWX5),0.012,0.125,0.005,0.016,0.028
AIMP2 isoform 2 (UniProt Q13155),0.182,0.029,,,
ASNS (UniProt P08243),0.006,0.021,0.027,0.057,0.033
ARHGEF2 (UniProt Q92974),0.023,-0.007,0.034,0.008,0.05
ABL1 isoform 2 (UniProt P00519),-0.042,-0.065,0.067,-0.017,0.102
ANKRD54 (UniProt Q6NXT1),0.011,-0.04,0.038,-0.042,-0.024
ABHD11 (UniProt Q8NFV4),0.072,-0.031,0.028,-0.021,-0.098
ACSL1 (UniProt P33121),-0.136,0.004,0.014,0.063,0.021
ABCF2 isoform 2 (UniProt Q9UG63),-0.022,-0.011,0.04,-0.019,0.055
AMMECR1 (UniProt Q9Y4X0),-0.014,0.019,0.064,-0.007,0.036
AP4B1 (UniProt Q9Y6B7),0.02,0.063,-0.025,0.093,0.03
ABHD16A (UniProt O95870),-0.011,0.008,0.07,0.059,0.028
AMDHD2 isoform 3 (UniProt Q9Y303),0.049,0.016,0.031,0.037,-0.043
ABHD13 (UniProt Q7L211),0.043,-0.127,0.153,-0.171,-0.246
ARHGAP6 (UniProt O43182),-0.026,-0.023,-0.012,0.018,0.02
AGPS (UniProt O00116),-0.103,0.016,0.035,0.019,-0.006
AGO4 (UniProt Q9HCK5),0.014,0.022,0.001,-0.011,-0.07
ARL1 (UniProt P40616),0.094,0.023,0.051,-0.026,0.026
ABCA3 (UniProt Q99758),0.112,0.038,0.006,-0.01,-0.005
ALKBH4 (UniProt Q9NXW9),0.011,0.025,0.032,0.01,-0.017
"ADK, A0A5F9ZH76",-0.136,0.197,,,
ARHGAP21 (UniProt Q5T5U3),0.031,0.117,0.031,0.008,0.124

Target,log2 fold change [1],log2 fold change [2],log2 fold change [3],log2 fold change [4],log2 fold change [5]
AKR1C3 (UniProt P42330),0.031,0.05,0.022,-0.04,0.031
ANXA2 isoform 2 (UniProt P07355),0,-0.005,-0.019,0.024,0.02
AIMP2 (UniProt Q13155),-0.028,0.021,0.013,0.036,0.041
AFF4 (UniProt Q9UHB7),-0.362 (active),-0.269,-0.081,-0.026,-0.052
ACTBL2 (UniProt Q562R1),0.138,-0.194,-0.016,0.106,0.365
ADD1 isoform 3 (UniProt P35611),0.03,0.016,-0.01,-0.021,0.015
ALDH6A1 (UniProt Q02252),0.011,-0.111,0,0.02,-0.061
ANKRD52 (UniProt Q8NB46),-0.004,-0.036,0.056,0.055,0.004
ACBD6 (UniProt Q9BR61),0.014,0.019,-0.009,-0.045,-0.022
ASPH (UniProt Q12797),0.006,0.028,0,-0.045,0.026
AGPAT1 (UniProt Q99943),-0.04,0.024,0.089,-0.038,-0.134
ABHD17B (UniProt Q5VST6),0.014,0.044,-0.028,-0.044,-0.198
ANXA5 (UniProt P08758),0.031,0.016,0.013,0.033,0.075
AIP (UniProt O00170),0.012,-0.023,-0.006,0.025,0.125
ARHGAP25 isoform 4 (UniProt P42331),0.013,0.016,0.012,-0.046,0.035
ACACA isoform 4 (UniProt Q13085),0.001,0.027,0.019,0.027,0.085
ADAM17 (UniProt P78536),-0.098,-0.251 (active),0.093,0.002,-0.032
AK1 (UniProt P00568),-0.032,0.024,-0.009,0.012,0.2
ADAR isoform 4 (UniProt P55265),-0.188,0.116,0.035,0.005,0.032
ARL13B (UniProt Q3SXY8),0.087,0.03,0.012,0.019,0.145
ALDH1L2 (UniProt Q3SY69),0.015,0.041,0.052,-0.009,-0.023
ACOX1 isoform 2 (UniProt Q15067),0.035,-0.002,-0.026,-0.018,-0.037
AMPD3 isoform 4 (UniProt Q01432),0.02,-0.021,-0.012,0.018,0.093
AGL (UniProt P35573),0.022,0.028,0.036,0.035,0.086
ACIN1 (UniProt E7EQT4),0.04,0.015,0.037,0.032,-0.118
AIFM2 (UniProt Q9BRQ8),0.668 (active),0.008,0.039,-0.007,-0.1
ALDH5A1 isoform 2 (UniProt P51649),-0.029,-0.018,-0.017,0.004,0.075
